# Source: the supplement of paper PMC4709259
# Where a name gives a salt, the structure may show the parent alone. ± gives the standard deviation.
# System: Jurkat
# Experiment: mean cell size (FSC-A) relative to DMSO control (fraction of control); higher = larger cells
# Settings: 48 h
# How it was run: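 Jurkat cells seeded at 600 cells/µl were incubated 1 h, then exposed for 48h to the Enzo Screen-Well FDA Approved Drug Library v2.0 at 25µM in 0.9% (v/v) final DMSO. Drugs that cut counts below 20% of controls were diluted 10-fold and retested, down to 25nM. Cell count and mean cell size (forward scatter area) were read on an Accuri C6 flow cytometer, relative to solvent-only controls. Plates held 6-12 controls; values are means of 3 biological replicates.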
row,SMILES,mean cell size
1,CC(C)C(=O)OCC(=O)[C@@]12O[C@H](C3CCCCC3)O[C@@H]1C[C@H]1[C@@H]3CCC4=CC(=O)C=C[C@]4(C)[C@H]3[C@@H](O)C[C@@]12C [Ciclesonide] (concentration: 2.5 µM),0.9714 ± 0.0087
2,CSc1ccc2c(c1)N(CCC1CCCCN1C)c1ccccc1S2 (centres undefined) [Thioridazine·HCl] (concentration: 2.5 µM),1.08 ± 0.014
3,Clc1ccc(CSC(Cn2ccnc2)c2ccc(Cl)cc2Cl)cc1 (centres undefined) [Sulconazole Nitrate] (concentration: 25 µM),0.953 ± 0.023
4,CO/N=C(\C(=O)N[C@@H]1C(=O)N2C(C(=O)O)=C(COC(N)=O)CS[C@H]12)c1ccco1 [Cefuroxime·Na] (concentration: 25 µM),0.994 ± 0.028
5,CC(=O)N(O)CCCCCNC(=O)CCC(=O)N(O)CCCCCNC(=O)CCC(=O)N(O)CCCCCN [Deferoxamine Mesylate] (concentration: 25 µM),1.09 ± 0.053
6,CCN(CC)CCNC(=O)c1cc(Cl)c(N)cc1OC [Metoclopramide·HCl] (concentration: 25 µM),0.951 ± 0.018
7,O=C(O)c1cc(N=Nc2ccc(O)c(C(=O)O)c2)ccc1O [Olsalazine·Na] (concentration: 25 µM),0.955 ± 0.036
8,Cc1cc(C(=O)NNCc2ccccc2)no1 [Isocarboxazid] (concentration: 25 µM),0.965 ± 0.057
9,CC1(C)O[C@@H]2C[C@H]3[C@@H]4C[C@H](F)C5=CC(=O)C=C[C@]5(C)[C@@]4(F)[C@@H](O)C[C@]3(C)[C@]2(C(=O)CO)O1 [Fluocinolone Acetonide] (concentration: 25 µM),0.958 ± 0.037
11,CCC(=O)O[C@]1(C(=O)SCF)[C@H](C)C[C@H]2[C@@H]3C[C@H](F)C4=CC(=O)C=C[C@]4(C)[C@@]3(F)[C@@H](O)C[C@@]21C [Fluticasone Propionate] (concentration: 25 µM),0.967 ± 0.015
12,O=C(O)C(=O)O.[NH-][C@@H]1CCCC[C@H]1[NH-].[Pt+2] [Oxaliplatin] (concentration: 25 µM),1.01 ± 0.034
13,CC(c1cc2ccccc2s1)N(O)C(N)=O (centres undefined) [Zileuton] (concentration: 25 µM),1 ± 0.038
14,CC(C)[N+]1(C)[C@@H]2CC[C@H]1CC(OC(=O)C(CO)c1ccccc1)C2 (some centres undefined) [Ipratropium·Br] (concentration: 25 µM),1.01 ± 0.029
15,CC1=C(/C=C/C(C)=C\C=C\C(C)=C\C(=O)O)C(C)(C)CCC1 [Alitretinoin] (concentration: 25 µM),0.927 ± 0.025
16,O=C(CCCN1CC=C(n2c(=O)[nH]c3ccccc32)CC1)c1ccc(F)cc1 [Droperidol] (concentration: 25 µM),0.962 ± 0.032
17,"Nc1ccn([C@H]2CC[C@@H](CO)O2)c(=O)n1 [Zalcitabine (2',3'-Dideoxycytidine)] (concentration: 25 µM)",1.31 ± 0.061
18,CN(N=O)C(=O)N[C@@H]1[C@@H](O)[C@H](O)[C@@H](CO)O[C@@H]1O [Streptozocin] (concentration: 25 µM),0.939 ± 0.014
19,Cn1ccnc1S [Methimazole] (concentration: 25 µM),0.951 ± 0.011
20,CNC[C@H](O)c1ccc(O)c(O)c1 [Epinephrine (L-(-)-Epinephrine-(+)-Bitartrate)] (concentration: 25 µM),0.959 ± 0.053

row,SMILES,mean cell size
1,Nc1c(CC(=O)O)cccc1C(=O)c1ccc(Br)cc1 [Bromfenac] (concentration: 25 µM),0.938 ± 0.018
2,Cc1nc2n(c(=O)c1CCN1CCC(c3noc4cc(F)ccc34)CC1)CCCC2O (centres undefined) [Paliperidone] (concentration: 25 µM),0.985 ± 0.043
3,COCCc1ccc(OCC(O)CNC(C)C)cc1 (centres undefined) [Metoprolol Tartrate] (concentration: 25 µM),0.935 ± 0.026
4,OC(c1cc(C(F)(F)F)nc2c(C(F)(F)F)cccc12)C1CCCCN1 (centres undefined) [Mefloquine·HCl] (concentration: 2.5 µM),0.9935 ± 0.0057
5,COc1c(N2C[C@@H]3CCCN[C@@H]3C2)c(F)cc2c(=O)c(C(=O)O)cn(C3CC3)c12 [Moxifloxacin·HCl] (concentration: 25 µM),0.919 ± 0.01
6,COc1cc(CNC(=O)CCCC/C=C/C(C)C)ccc1O [Capsaicin] (concentration: 25 µM),0.903 ± 0.021
7,Nc1cc(-c2ccncc2)c[nH]c1=O [Amrinone] (concentration: 25 µM),0.965 ± 0.031
8,CC(=O)[C@@]1(O)CC[C@H]2[C@@H]3C[C@H](C)C4=CC(=O)C=C[C@]4(C)[C@@]3(F)[C@@H](O)C[C@@]21C [Fluorometholone] (concentration: 25 µM),0.914 ± 0.06
9,CN(C)c1ccc(O)c2c1C[C@H]1C[C@H]3[C@H](N(C)C)C(=O)C(C(N)=O)=C(O)[C@@]3(O)C(=O)C1=C2O [Minocycline] (concentration: 2.5 µM),0.969 ± 0.027
10,COc1ccc([C@@H]2Sc3ccccc3N(CCN(C)C)C(=O)[C@@H]2OC(C)=O)cc1 [Diltiazem·HCl] (concentration: 25 µM),0.959 ± 0.053
11,C[n+]1ccccc1/C=N/O [Pralidoxime Chloride] (concentration: 25 µM),1.08 ± 0.037
12,CCCC(CCC)C(=O)O [Valproic Acid] (concentration: 25 µM),0.986 ± 0.028
13,CO/N=C(\C(=O)N[C@@H]1C(=O)N2C(C(=O)OC(C)OC(C)=O)=C(COC(N)=O)CS[C@H]12)c1ccco1 (some centres undefined) [Cefuroxime Axetil] (concentration: 25 µM),0.99 ± 0.028
14,CN(C)[C@@H]1C(=O)C(C(N)=O)=C(O)[C@@]2(O)C(=O)C3=C(O)c4c(O)ccc(Cl)c4[C@@H](O)[C@H]3C[C@@H]12 [Demeclocycline·HCl] (concentration: 25 µM),0.811 ± 0.028
15,Nc1ccn([C@@H]2CS[C@H](CO)O2)c(=O)n1 [Lamivudine] (concentration: 25 µM),0.995 ± 0.046
16,CO[C@H]1/C=C/O[C@@]2(C)Oc3c(C)c(O)c4c(O)c(c5c(nc6cc(C)ccn65)c4c3C2=O)NC(=O)/C(C)=C\C=C\[C@H](C)[C@H](O)[C@@H](C)[C@@H](O)[C@@H](C)[C@H](OC(C)=O)[C@@H]1C [Rifaximin] (concentration: 25 µM),0.922 ± 0.039
17,CC[C@H](C)C(=O)O[C@H]1C[C@H](O)C=C2C=C[C@H](C)[C@H](CC[C@@H](O)C[C@@H](O)CC(=O)O)[C@H]21 [Pravastatin·Na] (concentration: 25 µM),1.07 ± 0.028
18,CNCCCN1c2ccccc2CCc2ccccc21 [Desipramine·HCl] (concentration: 25 µM),0.9721 ± 0.0012
19,Clc1cccc(Cl)c1NC1=NCCN1 [Clonidine·HCl] (concentration: 25 µM),0.931 ± 0.049
